# Laboratory results from PubChem BioAssay (NCI).
# About 83,000 compounds went through this panel and 20% of them were active in at least one assay; those are over-represented in the sample as a whole.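 Percent growth is the endpoint: 0 to 100 indicates growth inhibition (40 means 60% inhibition), 0 means no net growth, and negative values indicate cell death.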 Unmarked numbers belong to inactive results. Active and inactive are the calls of the source. Rule for the calls: active = growth percent below 10; inactive = the rest.
# Key:
# Experiment in all cases: NCI-60 one-dose screen, 48 h (100 = growth as untreated, 0 = no growth, -100 = all killed)
# [1] = system: NCI-H226 lung; conditions: 10 µM
# [2] = system: NCI-H322M lung; conditions: 10 µM unless noted
# [3] = system: HOP-62 NSCLC; conditions: 10 µM unless noted
# [4] = system: NCI-H460 lung; conditions: 10 µM unless noted
# [5] = system: HOP-92 NSCLC; conditions: 10 µM unless noted
# [6] = system: NCI-H522 lung; conditions: 10 µM
# [7] = system: A549/ATCC NSCLC; conditions: 10 µM unless noted
# [8] = system: 786-0 renal; conditions: 10 µM unless noted
# [9] = system: COLO 205 colon; conditions: 10 µM unless noted
# [10] = system: DU-145 prostate; conditions: 10 µM unless noted
# [11] = system: K-562 leukemia; conditions: 10 µM unless noted
# [12] = system: MALME-3M melanoma; conditions: 10 µM unless noted
# [13] = system: MDA-MB-231 breast; conditions: 10 µM unless noted
# [14] = system: RXF 393 renal; conditions: 10 µM unless noted
# [15] = system: SF-268 CNS; conditions: 10 µM unless noted
# [16] = system: SF-295 CNS; conditions: 10 µM unless noted
# [17] = system: SF-539 CNS; conditions: 10 µM unless noted
# [18] = system: UACC-257 melanoma; conditions: 10 µM unless noted
# [19] = system: M14 melanoma; conditions: 10 µM unless noted
Compound,growth [1] [%],growth [2],growth [3] [%],growth [4],growth [5] [%],growth [6],growth [7],growth [8],growth [9],growth [10],growth [11],growth [12],growth [13],growth [14],growth [15],growth [16],growth [17],growth [18] [%],growth [19]
Cc1nn(CC(=O)O)c2c1C(=O)CC(C)(C)C2,93.6,115%,91.1,107%,95.5,96.7%,102%,89.8%,117%,118%,123%,118%,114%,117%,103%,102%,102%,96.9,93.2%
COc1cc2nc(N3CCC[C@H](NC4=CC(=O)c5ccccc5C4=O)C3)nc(N)c2cc1OC,107,-72.2% (active),64,-65.7% (active),75.8,74.4%,-80.6% (active),-92.7% (active),-79.6% (active),-54.1% (active),-48.4% (active),-81.3% (active),-86.8% (active),-76.7% (active),-52.3% (active),-96.8% (active),-100% (active),97.7,96.2%
c1ccc2c(c1)oc1cc3c(cc12)nnc1cccn13,98.5,90.9%,116,112%,120,96.7%,97.1%,121%,,,,93.8%,101%,127%,105%,101%,95.1%,95.7,98.7%
CN1CCc2c(Sc3ccc(C(=O)NO)cc3)c3ccccc3n2C1,62.1,67.8%,66.8,40.3%,52.6,,52.1%,75.3%,,36.8%,28.2%,42.4%,8.01% (active),52.5%,35.9%,40.6%,17.1%,14.1,38.1%
ONc1nc(NO)c2[nH]cnc2n1,82.8,,83.9,86.7%,80.8,97%,101%,86.9%,112%,74.6%,23%,90.8%,77.4%,86.1%,58.8%,91%,103%,105,76.7%
COc1ccc(-n2ncc3c2ccc2cc(S(=O)(=O)c4ccccc4)c(=O)n(C)c23)cc1,52.6,,72.5,88.8%,37.2,33.2%,86.8%,82.3%,108%,77.7%,113%,88.7%,74%,67.9%,69.2%,96.5%,63.7%,92.9,92.8%
NC(=O)c1cc(I)ccc1NC(=O)COc1ccccc1,64.2,48.3%,21.7,6.3% (active),,0.734% (active),18.3%,33.7%,12.2%,25%,8.23% (active),,27.6%,8.03% (active),46.4%,12.6%,-33.6% (active),61.4,0.806% (active)
O=C(O)CCN1CCN(c2cccc(Cl)c2)CC1,104,,97,106%,110,127%,95.9%,104%,111%,118%,99.8%,107%,116%,105%,117%,87.4%,89.1%,94.6,109%
Cc1ccc2c(N/N=C\c3ccco3)cc(C)nc2n1,77.6,,83.3,34.1%,40.4,88.6%,46.4%,49.2%,8.81% (active),59.6%,37.2%,90.7%,68.9%,63.7%,77.5%,69.5%,72%,76.5,34.6%
CCCCC(=O)N/N=C/c1cc(I)cc(I)c1O,73.3,,42.5,28.1%,48.7,60.5%,46.6%,56.9%,57%,51%,32.1%,75.8%,57%,74.6%,43.1%,41.2%,28.8%,41.8,56.4%
Cn1c2ccc(Cl)cc2c2nn(C(=O)c3ccccc3)c(=O)nc21,93.7,106%,,105%,,101%,113%,113%,123%,114%,110%,,106%,98.9%,104%,,99.9%,128,98.9%
CCCCC(CCCC)(S(=O)(=O)CC)S(=O)(=O)CC,95.2,,92.5,104%,87.6,87.3%,94.3%,98.6%,103%,107%,101%,99.8%,119%,98.9%,109%,100%,101%,101,101%
